# TNF necrop inh: inhibitors of TNF-alpha induced necroptosis in Jurkat FADD-/- cells. activation (protection from cell death), % at 10 µM. 220,000 tested, 0.068% active. Jurkat FADD-/- TNF necroptosis rescue, ATP luminescence, 24 h; 0 = TNF only, 100 = no-TNF cells;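 active means activation, meaning protection from cell death, of at least 50% relative to plate controls; inactive means activation below 50%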;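 further: necroptosis triggered by 40 ng/mL TNF-alpha added together with compound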
# MCL1-BIM inh: inhibitors of human MCL1 binding to BIM-BH3 peptide. Q07820. GST-MCL1 / FITC-Bim-BH3 fluorescence polarization. inhibition, % at 10.9 µM. 320,000 tested, 0.68% active;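 active means inhibition above the mean inhibition of all tested compounds plus 3 SD, set per campaign, cut at about 40% in these data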;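 further: higher means more loss of mP so more displacement of Bim peptide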
# Target sequence (Q07820 whole entry, looked up): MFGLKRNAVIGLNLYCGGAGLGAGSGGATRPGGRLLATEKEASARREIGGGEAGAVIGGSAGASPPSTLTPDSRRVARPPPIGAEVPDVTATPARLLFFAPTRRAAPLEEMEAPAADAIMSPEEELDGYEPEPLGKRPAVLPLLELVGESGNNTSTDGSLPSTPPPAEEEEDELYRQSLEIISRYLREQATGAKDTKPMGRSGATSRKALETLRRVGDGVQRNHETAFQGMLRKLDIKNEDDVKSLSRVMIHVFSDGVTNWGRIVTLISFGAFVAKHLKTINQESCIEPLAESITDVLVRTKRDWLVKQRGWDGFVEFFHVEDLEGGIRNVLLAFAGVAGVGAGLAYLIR
# L929 necroptosis: blocks zVAD induced death of L929 cells; L929 zVAD necroptosis rescue, ATP luminescence, 24 h; with zVAD 60 µM; viability rescue, % at 10 µM; 220,000 tested, 0.38% active; AID 1377;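 active means activation, scaled between plate controls, above about 75%, limit read from the data; inactive means activation under that limit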
# Bim-Mcl-1: human Bim-Mcl-1 interaction inhibition | Q07820 | Bead-based flow cytometry, Bim peptide-Mcl-1 binding | 190,000 tested, 0.1% active | inhibition, % at 10 µM; in the data active means inhibition above about 40%
# Mcl1-Bid inh: disrupts binding of human Mcl-1 to Bid peptide; Q07820; TR-FRET Mcl-1/Bid-Dy647 peptide binding, 1536-well; inhibition, % at 21.7 µM; 220,000 tested, 0.97% active; AID 1021;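 active means compounds that cut the binding signal by more than half at the single screening dose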;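 further: His-tagged Mcl-1 with europium anti-His antibody binding Bid BH3 peptide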
# Mcl1-Noxa inh: Mcl-1/Noxa interaction inhibition | Q07820 | TR-FRET Mcl-1/Noxa peptide binding, 2 h | inhibition, % at 21.7 µM | 220,000 tested, 1.5% active;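 active means compounds that cut the protein-peptide binding signal by more than 50% relative to plate controls in a single-dose test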;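 further: His-tagged Mcl-1 with rhodamine Noxa BH3 peptide and terbium anti-His antibody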
# BCLXL inh confirm: counter-screen for MCL1 inhibitors: confirmation of human Bcl-xL inhibitors; inhibition, % at 10.9 µM; 1,700 tested, 54% active; GST-Bcl-xL / FITC-Bim BH3 peptide FP binding; shares compounds with MCL1-BIM inh;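 active means inhibition above a cutoff equal to the mean inhibition of all tested compounds plus 3 SD, cut at about 30% in these data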
# Target sequence (Q07817 whole entry, looked up): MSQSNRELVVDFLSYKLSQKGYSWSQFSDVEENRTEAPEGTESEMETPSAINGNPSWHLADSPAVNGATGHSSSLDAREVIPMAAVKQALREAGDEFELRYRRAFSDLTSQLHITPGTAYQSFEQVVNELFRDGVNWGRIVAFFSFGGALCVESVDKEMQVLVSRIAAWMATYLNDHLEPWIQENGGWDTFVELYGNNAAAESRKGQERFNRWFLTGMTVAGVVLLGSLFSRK
# MCL1 inh confirm: confirmation of human MCL1 and BIM-BH3 interaction inhibitors | inhibition, % at 10.9 µM | GST-MCL1 / FITC-Bim-BH3 fluorescence polarization | 1,700 tested, 61% active | shares compounds with MCL1-BIM inh | AID 2168;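 active means inhibition above the average of all tested compounds plus 3 SD, cut at about 40% in these data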
# Numbers stand for hits; - = inactive; . = not tested or not shown; + = active, no number. The list is not random: actives were taken first. Their share in the collection is about 2.4%.
SMILES,TNF necrop inh,MCL1-BIM inh,L929 necroptosis,Bim-Mcl-1,Mcl1-Bid inh,Mcl1-Noxa inh,BCLXL inh confirm,MCL1 inh confirm
N#CC1=C(N)SC(N)=C(C#N)C1c1ccoc1,-,80.4,-,-,-,-,-,-
COC(=O)c1cc(C(=O)Nc2cc(C)on2)cc([N+](=O)[O-])c1,.,-,.,.,.,.,.,.
CCN(CC)c1ccc2c(-c3ccc(S(=O)(=O)O)cc3S(=O)(=O)[O-])c3ccc(=[N+](CC)CC)cc-3oc2c1,.,+,.,.,.,.,+,+
N#Cc1c(SCC(=O)Nc2nc3ccccc3s2)sc2c(O)cc(=O)[nH]c12,.,57,.,.,.,.,-,72
CC1(C)CC(=O)C2=C(C1)OC(N)=C(C#N)C2c1ccccc1[N+](=O)[O-] (stereo not given),-,186.4,-,-,-,-,93.4,113.6
CN(C(=O)c1ccc(COc2ccccc2Br)o1)c1ccccc1,-,-,-,-,-,-,.,.
NN1C(=O)/C(=C\c2ccco2)SC1=S,-,54.5,-,.,-,-,-,-
Cc1ccccc1S(=O)(=O)Cc1ccc(C(=O)NC2CCCCC2)o1,.,-,.,.,.,.,.,.
OCC(Cc1ccccc1)Nc1c2ccccc2nc2ccccc12 (stereo not given),-,40.1,-,-,-,-,-,-
O=C(Nc1nccs1)c1cc2sccc2n1Cc1ccc(F)cc1,-,-,-,-,-,-,.,.
Nc1c2c(nc3ccc(Br)cc13)N(c1ccccc1)CC2,-,-,-,-,-,-,.,.
CC(=O)N=c1c(C#N)cc2c(=O)n3cccc(C)c3nc2n1Cc1ccco1,-,-,-,.,-,-,.,.
CC1=NN(c2ccc(Br)cc2)C(=O)/C1=C/c1cccs1,-,-,-,-,.,.,.,.
Cc1ccc(C)c(S(=O)(=O)C(C#N)c2nc3ccccc3nc2N2CCOCC2)c1 (stereo not given),-,-,-,-,-,-,.,.
Cn1c(SCC(=O)Nc2nncs2)nnc1C1CC1,.,46,.,.,.,.,-,-
CCCCNC(=O)NNC(=O)c1cc(C)on1,-,-,-,.,-,-,.,.
CC(=O)Oc1ccc2c(c1)O/C(=C\c1ccncc1)C2=O,-,151,-,.,-,-,90,115
CCOC(=O)COn1c(=O)c(-c2ccc(OC)c(OC)c2)[n+]([O-])c2ccccc21,-,71.8,-,-,-,-,-,-
O=C(CN1C(=O)C2C3CCC(C3)C2C1=O)NCc1ccco1 (stereo not given),-,53,-,-,-,-,-,-
CC(C)Oc1cccc(C(=O)C2CCCN(C(=O)c3ccnn3C)C2)c1 (stereo not given),-,-,-,-,-,-,.,.
Cc1ccc(S(=O)(=O)Nc2ccc(C(=O)NCCCN3CCOCC3)cc2)cc1[N+](=O)[O-],.,-,.,.,.,.,.,.
O=C(NC(Cc1ccccc1)C(=O)O)/C(=C/c1ccco1)NC(=O)c1cccc(Br)c1 (stereo not given),-,51,-,-,-,-,-,-
O=C1c2ccccc2-c2onc3c(N4CCN(CCO)CC4)cc(N4CCN(C(=O)c5ccco5)CC4)c1c23,.,83,.,.,.,.,53,58
Cc1cccn2c(=O)c(C=C(C#N)C#N)c(N3CCN(C)CC3)nc12,.,53,.,.,.,.,-,-
Cc1sc2ncnc(N3CCC(C(=O)Nc4sc5c(c4C(N)=O)CCC(C)C5)CC3)c2c1C (stereo not given),.,-,.,.,.,.,.,.
SMILES,TNF necrop inh,MCL1-BIM inh,L929 necroptosis,Bim-Mcl-1,Mcl1-Bid inh,Mcl1-Noxa inh,BCLXL inh confirm,MCL1 inh confirm
Cc1ccccc1NC(=O)CSc1nnc(-c2ccco2)c(-c2ccco2)n1,-,52.4,-,-,-,87.4,35.0,86.2
CN1C(=O)c2ccccc2NC(=O)[C@]12O[C@@H]2c1cccc(O)c1,-,65,-,.,-,-,56,69
Cc1ccccc1-n1c(SCc2c(C)noc2C)nnc1-c1cccnc1,-,143.8,-,-,-,-,116.2,135.8
NC(=O)c1c(NC(=O)c2ccco2)sc2c1CCC2,-,-,-,-,-,-,.,.
COc1ccccc1C(=O)Oc1ccc2c(c1)O/C(=C\c1ccncc1)C2=O,-,142,-,-,-,-,32,52
Cc1ccc(/C=C2\SC(=S)N(/N=C/c3cc([N+](=O)[O-])ccc3O)C2=O)o1,-,66,-,-,-,91,31,61
O=C(NCCC1CCCCN1S(=O)(=O)c1ccc(F)cc1)C(=O)NCc1ccccn1 (stereo not given),.,-,.,.,.,.,.,.
C=CCn1c(CC#N)nnc1N1CCOCC1,-,65.1,-,-,-,-,-,-
Cc1ccc(NC(=O)CN2C(=O)C3CC=C(Cl)CC3C2=O)cc1 (stereo not given),.,-,.,.,.,.,.,.
O=C(CN1C(=O)/C(=C/c2ccco2)SC1=S)Nc1ccc(C(=O)O)c(O)c1,.,72.9,.,.,.,.,-,48.3
COc1cccc(NC(=O)[C@H](CC(C)C)NC(=O)N2CCn3c2nc2ccccc23)c1,.,-,.,.,.,.,.,.
Cc1nn(-c2ccccc2)c(Cl)c1/C=N/Nc1ccc(S(=O)(=O)Nc2ccccc2C(=O)O)cc1[N+](=O)[O-],-,53.8,-,-,100.4,105.3,-,-
CCn1c(O)c(/C=N/N=C/c2ccccc2)c2ccc(C3=NNC(=O)CC3)cc21,-,90,-,-,-,-,96,109
CN(CCC#N)C(=O)COC(=O)c1c2c(nc3ccccc13)/C(=C/c1ccco1)CC2,-,67.3,-,-,63.3,84.7,40.3,47.6
COc1ccc(/C=C2\SC(=O)N(CC(=O)Nc3cccc(C)c3)C2=O)cc1O,.,-,.,.,.,.,.,.
COc1cc(/C=N/NC(=O)c2sc(N)c(C#N)c2C)ccc1O,-,-,-,-,-,-,.,.
O=C(c1ccco1)N1CCN(CCCCN2C(=O)c3ccccc3C2=O)CC1,-,-,-,-,-,-,.,.
Cc1ccc(-c2c(C(=O)Nc3ccccc3C)c(C)[nH]c(=S)c2C#N)o1,-,-,-,-,-,-,.,.
Cc1ccc(-c2cc(C(=O)N3CCN(C(=O)c4ccco4)CC3)[nH]n2)cc1C,.,-,.,.,.,.,.,.
COc1cccc2sc(N)nc12,.,-,.,.,.,.,.,.
COc1ccc(NC(=O)/C=C/c2cccc(Br)c2)cn1,.,99,.,.,.,.,74,86
Cc1nc2ccccc2c2oc(C(=O)Nc3ccc(C(C)C)cc3)cc12,-,-,-,-,-,-,.,.
CCN(CC)c1ccc(/C=N/N2CCOCC2)cc1,-,-,-,-,-,-,.,.
N#CC(C#N)=C1C=CC=CN1/C(=C\c1ccccc1)C(=O)c1cccs1,-,42,-,-,-,63,37,65
CCCn1c(/N=C/c2c[nH]c3ccccc23)nc2ccccc21,-,82.7,-,-,-,-,-,-
O=C1OCCN1C(=O)[C@H]1[C@H](c2ccc(F)cc2)C(c2ccc(F)cc2)=NN1c1ccc(Br)cc1,-,-,-,-,-,-,.,.
